# Test results: PubChem BioAssay (EPA / NIEHS)
# Results filed as inconclusive are left out. Active and inactive are the calls of the source. How the source made its calls: active means hit-call score of the fitted dose curve at least 0.9, where 1 is the maximum; inconclusive means response in the unintended direction; inactive means score below 0.9.
# Experiments:
# [1] = biological target: human Neurokinin, NK2 Receptor, TACR2 (gene 6865) (UniProt P21452); assay: NVS_GPCR_hNK2: NovaScreen (NVS) G Protein-Coupled Receptor Assay for human Neurokinin, NK2 Receptor (AID 2283278);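 further: actives reduce bound radioligand signal relative to DMSO baseline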
# In short: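 Test chemicals displace a radioligand from receptor prepared from CHO cells in a cell-free format, read after 4 hours by scintillation counting on filters. Screening starts at 25 uM in duplicate, and active chemicals then go to concentration series.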
# [2] = biological target: Muscarinic acetylcholine receptor M2 (Homo sapiens) (UniProt P08172); assay: NVS_GPCR_hM2: NovaScreen (NVS) G Protein-Coupled Receptor Assay for human Muscarinic, M2 Receptor (AID 2283273)
# In short: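 Radioligand competition binding, cell-free, receptor from CHO; 1 h incubation; scintillation detection. Primary testing at 25 uM in duplicate.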
# [3] = biological target: human Muscarinic, M4 Receptor, CHRM4 (gene 1132) (UniProt P08173); assay: NVS_GPCR_hM4: NovaScreen (NVS) G Protein-Coupled Receptor Assay for human Muscarinic, M4 Receptor (AID 2283274)
# Experimental: (§1) NVS_GPCR_hM4 is a biochemical, single-readout assay that uses extracted gene-proteins from CHO in a cell-free assay. Measurements were taken 1 hour after chemical dosing in a 96-well plate.NVS_GPCR_hM4 is one of one assay component(s) measured or calculated from the NVS_GPCR_hM4 assay. It is designed to make measurements of radioligand binding, a form of binding reporter, as detected with scintillation counting signals by Filter-based radiodetection technology.Data from the assay component NVS_GPCR_hM4 was analyzed into 1 assay endpoint. This assay endpoint, NVS_GPCR_hM4, was analyzed in the positive analysis fitting direction relative to DMSO as the negative control and baseline of activity. Using a type of binding reporter, loss-of-signal activity can be used to understand changes in the binding as they relate to the gene CHRM4. Furthermore, this assay endpoint can be referred to as a primary readout, because the performed assay has only produced 1 assay endpoint. To generalize the intended target to other relatable targets, this assay endpoint is annotated to the gpcr intended target family, where the subfamily is rhodopsin-like receptor.
# (§2) Binding assays used specific radioligands (tritiated, iodinated) with non-radioactive competitive displacement ligands in agonist or antagonist protocols (as indicated) and various reference compounds and inhibitors to titrate specific binding to receptors and transporters. Most enzyme assays (CYPs, kinases, phosphatases, proteases, HDACs) used recombinant protein and specific substrates (fluorescence mostly, some colorimetric and radioactive) and inhibitors, followed by a biochemical separation of substrate and product. All assays for the biochemical HTS were initially run in duplicate at a single concentration (10 uM for CYP450 assays and 25 uM for all others). […] Each assay was run with positive and negative controls, and concurrent controls on every plate. The follow-up (secondary) screen tested active chemical-pairs in concentration series, as well as a few additional assays not tested in the primary screen, some selected negative inactives, and several cases re-run in the concentration series for confirmatory purposes.
# [4] = biological target: Muscarinic acetylcholine receptor M5 (Homo sapiens) (UniProt P08912); assay: NVS_GPCR_hM5: NovaScreen (NVS) G Protein-Coupled Receptor Assay for human Muscarinic, M5 Receptor (AID 2283275)
# In short: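 Chemicals passing a primary duplicate screen at 25 uM were run as singleton concentration series, maximum 50 uM. Displacement of a specific radioligand from CHO-extracted receptor was read by filter scintillation after 1 h, relative to DMSO.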
# [5] = biological target: human Neuropeptide Receptor Y1 (NPY1), NPY1R (gene 4886) (UniProt P25929); assay: NVS_GPCR_hNPY1: NovaScreen (NVS) G Protein-Coupled Receptor Assay for human Neuropeptide Receptor Y1 (NPY1) (AID 2283276)
# In short: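 Displacement of specific radioligand from NPY1 receptor of SK-N-MC origin, read by filtration and scintillation after 1 h. Compounds first tested at 25 uM in duplicate, then actives in concentration series; signal loss relative to DMSO.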
# [6] = biological target: Neuropeptide Y receptor type 2 (Homo sapiens) (UniProt P49146); assay: NVS_GPCR_hNPY2: NovaScreen (NVS) G Protein-Coupled Receptor Assay for human Neuropeptide Receptor Y2 (NPY2) (AID 2283277)
# Experimental: as §1, with “NVS_GPCR_hNPY2” for “NVS_GPCR_hM4”, “SK-N-MC” for “CHO”, “plate.NVS_GPCR_hNPY2” for “plate.NVS_GPCR_hM4”, “NVS_GPCR_hNPY2,” for “NVS_GPCR_hM4,”, “NPY2R.” for “CHRM4.”
# Binding assays used specific radioligands (tritiated, iodinated) with non-radioactive competitive displacement ligands in agonist or antagonist protocols (as indicated) and various reference compounds and inhibitors to titrate specific binding to receptors and transporters. Most enzyme assays (CYPs, kinases, phosphatases, proteases, HDACs) used recombinant protein and specific substrates (fluorescence mostly, some colorimetric and radioactive) and inhibitors, followed by a biochemical separation of substrate and product. All assays for the biochemical HTS were initially run in duplicate at a single concentration (10 uM for CYP450 assays and 25 uM for all others). Assay-chemical combinations meeting a pre-defined threshold (e.g., 30% inhibition and other criteria defined below) were then run in singleton concentration-response format with maximum concentration of 20 uM for CYPs and 50 uM for all others. […]
# [7] = biological target: human Opioid Receptor Delta 1 (Opiate D1), OPRD1 (gene 4985) (UniProt P41143); assay: NVS_GPCR_hOpiate_D1: NovaScreen (NVS) G Protein-Coupled Receptor Assay for human Opioid Receptor Delta 1 (Opiate D1) (AID 2283280)
# Experimental: as §1, with “NVS_GPCR_hOpiate_D1” for “NVS_GPCR_hM4”, “plate.NVS_GPCR_hOpiate_D1” for “plate.NVS_GPCR_hM4”, “NVS_GPCR_hOpiate_D1,” for “NVS_GPCR_hM4,”, “OPRD1.” for “CHRM4.”
# as §2
# [8] = biological target: human Thromboxane A2 Receptor (TXA2), TBXA2R (gene 6915) (UniProt P21731); assay: NVS_GPCR_hTXA2: NovaScreen (NVS) G Protein-Coupled Receptor Assay for human Thromboxane A2 Receptor (TXA2) (AID 2283282);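 further: actives reduce bound radioligand signal relative to DMSO baseline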
# In short: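 Cell-free radioligand binding with human platelet-derived receptor; 1 h after dosing, filter-based scintillation counting, loss of signal vs DMSO. Primary screen in duplicate at 25 uM.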
# [9] = biological target: human Purinergic Receptor P2Y, P2RY1 (gene 5028) (UniProt P47900); assay: NVS_GPCR_hPY2: NovaScreen (NVS) G Protein-Coupled Receptor Assay for human Purinergic Receptor P2Y (AID 2283281)
# In short: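 Filtration scintillation readout of radioligand displacement on U937 extract, measured 1 h post-dosing. Single 25 uM duplicate screen, then singleton concentration series to 50 uM for chemicals passing threshold; DMSO as baseline.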
# [10] = biological target: human Neurotensin Receptor (NTS), NTSR1 (gene 4923) (UniProt P30989); assay: NVS_GPCR_hNTS: NovaScreen (NVS) G Protein-Coupled Receptor Assay for human Neurotensin Receptor (NTS) (AID 2283279)
# Experimental: as §1, with “NVS_GPCR_hNTS” for “NVS_GPCR_hM4”, “plate.NVS_GPCR_hNTS” for “plate.NVS_GPCR_hM4”, “NVS_GPCR_hNTS,” for “NVS_GPCR_hM4,”, “Using a type of binding reporter, loss-of-signal activity can be used to understand changes in the binding as they relate to the gene CHRM4.” left out, “To generalize the intended target to other relatable targets, this assay endpoint is annotated to the gpcr intended target family, where the subfamily is rhodopsin-like receptor.” left out
# Binding assays used specific radioligands (tritiated, iodinated) with non-radioactive competitive displacement ligands in agonist or antagonist protocols (as indicated) and various reference compounds and inhibitors to titrate specific binding to receptors and transporters. Most enzyme assays (CYPs, kinases, phosphatases, proteases, HDACs) used recombinant protein and specific substrates (fluorescence mostly, some colorimetric and radioactive) and inhibitors, followed by a biochemical separation of substrate and product. […]
# Sequence of human Thromboxane A2 Receptor (TXA2), TBXA2R (gene 6915) (P21731 whole entry, looked up): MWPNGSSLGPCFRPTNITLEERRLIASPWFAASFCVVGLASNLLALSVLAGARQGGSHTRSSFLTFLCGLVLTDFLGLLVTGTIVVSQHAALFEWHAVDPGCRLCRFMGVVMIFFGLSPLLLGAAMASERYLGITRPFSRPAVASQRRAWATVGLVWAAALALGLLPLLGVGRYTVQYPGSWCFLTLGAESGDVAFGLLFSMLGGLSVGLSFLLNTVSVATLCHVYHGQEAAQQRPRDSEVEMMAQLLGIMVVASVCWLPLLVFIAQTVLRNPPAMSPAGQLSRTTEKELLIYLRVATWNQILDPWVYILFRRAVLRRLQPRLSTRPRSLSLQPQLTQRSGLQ
# Sequence of human Neurokinin, NK2 Receptor, TACR2 (gene 6865) (P21452 whole entry, looked up): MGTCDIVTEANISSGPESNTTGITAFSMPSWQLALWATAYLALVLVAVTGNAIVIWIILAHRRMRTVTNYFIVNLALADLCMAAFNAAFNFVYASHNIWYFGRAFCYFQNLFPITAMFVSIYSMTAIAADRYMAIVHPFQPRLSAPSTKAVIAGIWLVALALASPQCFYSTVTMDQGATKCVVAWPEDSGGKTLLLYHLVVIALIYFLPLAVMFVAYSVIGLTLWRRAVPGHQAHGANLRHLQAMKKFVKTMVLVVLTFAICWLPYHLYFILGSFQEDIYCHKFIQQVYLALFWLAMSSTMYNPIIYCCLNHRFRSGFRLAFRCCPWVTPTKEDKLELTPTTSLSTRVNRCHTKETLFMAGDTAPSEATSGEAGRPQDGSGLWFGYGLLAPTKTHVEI
# Sequence of human Opioid Receptor Delta 1 (Opiate D1), OPRD1 (gene 4985) (P41143 whole entry, looked up): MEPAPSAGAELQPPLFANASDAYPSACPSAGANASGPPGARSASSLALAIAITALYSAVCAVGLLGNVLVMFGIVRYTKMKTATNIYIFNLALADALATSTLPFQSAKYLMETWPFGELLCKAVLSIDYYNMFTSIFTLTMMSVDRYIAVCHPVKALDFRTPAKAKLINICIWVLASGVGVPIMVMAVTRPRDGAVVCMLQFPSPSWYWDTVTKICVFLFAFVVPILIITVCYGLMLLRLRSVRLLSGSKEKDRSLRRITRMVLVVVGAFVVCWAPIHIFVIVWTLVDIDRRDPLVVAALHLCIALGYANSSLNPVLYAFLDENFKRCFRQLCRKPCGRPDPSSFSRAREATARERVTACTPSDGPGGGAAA
# Sequence of human Muscarinic, M4 Receptor, CHRM4 (gene 1132) (P08173 whole entry, looked up): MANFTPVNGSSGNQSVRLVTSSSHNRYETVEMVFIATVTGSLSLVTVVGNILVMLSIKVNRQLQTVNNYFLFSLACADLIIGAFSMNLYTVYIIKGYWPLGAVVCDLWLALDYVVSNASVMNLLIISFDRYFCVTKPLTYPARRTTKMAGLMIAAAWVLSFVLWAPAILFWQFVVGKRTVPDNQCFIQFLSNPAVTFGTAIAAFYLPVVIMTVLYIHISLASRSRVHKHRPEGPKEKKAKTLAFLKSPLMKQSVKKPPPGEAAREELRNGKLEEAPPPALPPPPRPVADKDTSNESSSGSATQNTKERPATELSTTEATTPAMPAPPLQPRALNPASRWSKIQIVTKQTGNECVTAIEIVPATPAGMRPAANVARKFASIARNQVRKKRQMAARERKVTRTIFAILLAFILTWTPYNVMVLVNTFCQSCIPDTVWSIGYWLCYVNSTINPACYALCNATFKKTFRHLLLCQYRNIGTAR
# Sequence of human Neuropeptide Receptor Y1 (NPY1), NPY1R (gene 4886) (P25929 whole entry, looked up): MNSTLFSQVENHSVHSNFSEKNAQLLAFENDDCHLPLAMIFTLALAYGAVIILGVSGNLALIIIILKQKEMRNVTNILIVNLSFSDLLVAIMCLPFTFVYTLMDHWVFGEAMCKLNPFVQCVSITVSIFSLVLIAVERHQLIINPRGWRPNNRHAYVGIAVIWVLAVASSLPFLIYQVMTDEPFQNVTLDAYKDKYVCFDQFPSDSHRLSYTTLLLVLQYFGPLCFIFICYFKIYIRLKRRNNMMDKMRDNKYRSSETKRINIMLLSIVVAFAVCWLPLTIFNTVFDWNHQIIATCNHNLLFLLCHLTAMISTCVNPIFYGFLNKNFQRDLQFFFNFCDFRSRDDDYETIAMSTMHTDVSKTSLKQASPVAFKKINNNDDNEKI
# Sequence of Muscarinic acetylcholine receptor M5 (Homo sapiens) (P08912 whole entry, looked up): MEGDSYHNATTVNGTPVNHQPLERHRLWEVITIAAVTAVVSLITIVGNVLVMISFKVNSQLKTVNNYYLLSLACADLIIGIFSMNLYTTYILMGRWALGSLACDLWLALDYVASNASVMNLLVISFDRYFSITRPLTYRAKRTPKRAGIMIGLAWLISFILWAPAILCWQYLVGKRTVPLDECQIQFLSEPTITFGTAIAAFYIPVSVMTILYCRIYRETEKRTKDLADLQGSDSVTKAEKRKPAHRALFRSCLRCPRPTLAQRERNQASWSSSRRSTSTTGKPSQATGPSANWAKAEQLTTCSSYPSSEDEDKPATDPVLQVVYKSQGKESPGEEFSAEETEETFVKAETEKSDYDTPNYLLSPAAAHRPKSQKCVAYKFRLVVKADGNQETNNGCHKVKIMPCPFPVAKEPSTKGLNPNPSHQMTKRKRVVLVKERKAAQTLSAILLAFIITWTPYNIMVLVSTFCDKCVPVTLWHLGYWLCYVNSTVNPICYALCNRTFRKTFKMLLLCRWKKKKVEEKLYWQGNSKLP
# Sequence of Muscarinic acetylcholine receptor M2 (Homo sapiens) (P08172 whole entry, looked up): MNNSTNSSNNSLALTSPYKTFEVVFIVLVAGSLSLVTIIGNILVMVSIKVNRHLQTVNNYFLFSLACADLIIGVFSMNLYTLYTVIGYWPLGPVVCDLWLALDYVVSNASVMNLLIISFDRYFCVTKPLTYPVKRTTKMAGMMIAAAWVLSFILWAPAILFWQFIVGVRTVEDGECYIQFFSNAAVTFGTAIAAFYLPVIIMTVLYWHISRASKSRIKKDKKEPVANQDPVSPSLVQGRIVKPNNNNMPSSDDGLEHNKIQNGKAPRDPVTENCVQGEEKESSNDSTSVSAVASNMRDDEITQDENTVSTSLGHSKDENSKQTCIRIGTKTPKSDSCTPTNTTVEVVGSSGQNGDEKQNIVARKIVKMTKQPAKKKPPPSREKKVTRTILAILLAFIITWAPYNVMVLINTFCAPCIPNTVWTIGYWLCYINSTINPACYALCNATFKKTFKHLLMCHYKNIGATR
# Sequence of Neuropeptide Y receptor type 2 (Homo sapiens) (P49146 whole entry, looked up): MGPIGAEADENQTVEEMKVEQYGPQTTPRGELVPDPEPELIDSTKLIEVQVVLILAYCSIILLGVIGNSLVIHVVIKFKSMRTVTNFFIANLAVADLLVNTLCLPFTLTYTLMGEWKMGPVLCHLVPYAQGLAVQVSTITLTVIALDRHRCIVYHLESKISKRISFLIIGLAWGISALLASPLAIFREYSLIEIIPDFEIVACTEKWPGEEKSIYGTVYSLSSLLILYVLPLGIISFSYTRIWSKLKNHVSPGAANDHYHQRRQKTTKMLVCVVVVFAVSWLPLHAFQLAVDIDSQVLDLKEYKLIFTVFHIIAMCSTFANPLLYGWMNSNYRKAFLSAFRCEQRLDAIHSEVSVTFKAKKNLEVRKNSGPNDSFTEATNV
# Sequence of human Purinergic Receptor P2Y, P2RY1 (gene 5028) (P47900 whole entry, looked up): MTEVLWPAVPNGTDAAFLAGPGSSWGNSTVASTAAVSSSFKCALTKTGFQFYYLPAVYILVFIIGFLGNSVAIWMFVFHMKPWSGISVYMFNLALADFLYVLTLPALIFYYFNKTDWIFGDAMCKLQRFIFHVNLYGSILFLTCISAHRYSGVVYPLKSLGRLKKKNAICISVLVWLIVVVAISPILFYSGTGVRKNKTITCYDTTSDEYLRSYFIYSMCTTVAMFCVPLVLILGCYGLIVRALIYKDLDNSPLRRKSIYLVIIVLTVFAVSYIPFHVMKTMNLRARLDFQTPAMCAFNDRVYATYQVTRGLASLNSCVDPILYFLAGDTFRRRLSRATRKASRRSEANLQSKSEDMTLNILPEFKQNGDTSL
# Sequence of human Neurotensin Receptor (NTS), NTSR1 (gene 4923) (P30989 whole entry, looked up): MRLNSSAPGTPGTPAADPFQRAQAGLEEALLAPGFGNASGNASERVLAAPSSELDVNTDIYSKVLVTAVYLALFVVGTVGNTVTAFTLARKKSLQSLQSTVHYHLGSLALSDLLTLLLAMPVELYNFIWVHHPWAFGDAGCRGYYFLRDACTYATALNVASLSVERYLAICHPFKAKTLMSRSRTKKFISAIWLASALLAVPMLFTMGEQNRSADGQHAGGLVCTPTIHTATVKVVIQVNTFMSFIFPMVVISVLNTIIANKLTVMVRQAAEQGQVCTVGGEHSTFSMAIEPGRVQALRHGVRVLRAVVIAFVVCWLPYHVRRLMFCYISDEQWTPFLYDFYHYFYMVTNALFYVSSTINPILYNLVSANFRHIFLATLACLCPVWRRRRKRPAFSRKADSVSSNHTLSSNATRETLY
compound,measurement,setting,value
Cc1ccc(N)c(N)c1,outcome,[1],inactive
[Cl-].[Cl-].[Hg+2],AC50,[2],1.48 µM (active)
same,AC50,[3],4.13 µM (active)
same,AC50,[4],0.428 µM (active)
same,AC50,[5],14.7 µM (active)
same,AC50,[6],8.85 µM (active)
same,AC50,[1],0.838 µM (active)
same,AC50,[7],0.275 µM (active)
same,outcome,[8],inactive
O=C(N[C@H](c1ccccc1)[C@@H]1CN2CCC1CC2)c1c(Cl)ccc(C(F)(F)F)c1Cl,outcome,[3],inactive
same,AC50,[1],23.9 µM (active)
same,outcome,[7],inactive
CCCCCCCCn1sccc1=O,AC50,[5],6.28 µM (active)
same,outcome,[9],inactive
same,AC50,[8],9.13 µM (active)
N#CC(Br)Br,outcome,[1],inactive
CCOc1cccc(C2(N3CCN(c4ccccc4)CC3)CCC(C)CC2)c1 (stereo not drawn),outcome,[5],inactive
CCCCCCCCCCCCCN1CC(C)OC(C)C1 (stereo not drawn),outcome,[3],inactive
O=[N+]([O-])C(Br)(CO)CO,AC50,[1],1.21 µM (active)
Nc1ccc(N=Nc2ccccc2)cc1,outcome,[7],inactive
C[C@]12C=CC3=C4CCC(=O)C=C4CC[C@H]3[C@@H]1CC[C@@H]2O,AC50,[1],15.6 µM (active)
CCN(CC)CCO,outcome,[3],inactive
Nc1cc(Cl)cc(C(=O)O)c1Cl,outcome,[8],inactive
O=[N+]([O-])c1ccc(Oc2ccc(Cl)cc2Cl)cc1,outcome,[1],inactive
CCOC(=O)[C@]1(c2ccccc2)Oc2ccccc2[C@@H]1N,AC50,[2],3.28 µM (active)
same,AC50,[3],13.3 µM (active)
same,AC50,[4],4.93 µM (active)
same,outcome,[10],inactive
same,AC50,[7],16.5 µM (active)
CCCCCOC(=O)c1ccccc1C(=O)OCCCCC,outcome,[7],inactive
c1ccc(C2CO2)cc1 (stereo not drawn),outcome,[4],inactive
O=P(OCCCl)(OCCCl)OCCCl,outcome,[7],inactive
CN(C)C(=O)Nc1ccc(Cl)cc1,outcome,[8],inactive
COP(=S)(OC)SCN1C(=O)c2ccccc2C1=O,AC50,[1],8.63 µM (active)
same,outcome,[7],inactive
O=C(Oc1ccc(Br)cc1)N1CCN2CCC1CC2,AC50,[2],16.8 µM (active)
same,AC50,[3],15.3 µM (active)
same,AC50,[4],15.7 µM (active)
Cc1cccc(N)c1N,outcome,[5],inactive
same,outcome,[1],inactive
CC(C)(C)C(O)(CCc1ccc(Cl)cc1)Cn1cncn1 (stereo not drawn),AC50,[1],13.1 µM (active)
same,outcome,[8],inactive
Oc1ccc2ccc3cccc4ccc1c2c34,outcome,[1],inactive
same,outcome,[8],inactive
COC(=O)Nc1nc2ccccc2[nH]1,outcome,[6],inactive
CCC[CH2][Sn]([Cl])([CH2]CCC)[CH2]CCC,AC50,[3],17.6 µM (active)
same,outcome,[4],inactive
same,AC50,[5],1.58 µM (active)
same,AC50,[6],10.3 µM (active)
same,AC50,[1],1.08 µM (active)
same,AC50,[7],0.593 µM (active)
same,AC50,[8],1.77 µM (active)
N#CC(Br)(Br)C(N)=O,outcome,[1],inactive
